PostGolgi yeast = growth inhibition of a yeast mutant, post-Golgi transport screen. post-Golgi transport phenotypic cell assay. 0.9% of 98,000 active. inhibition, % at 10 µM;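 also: yeast cells grown in 1536-well plates; yeast grown about 18 h at 30C before absorbance read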
Pyk2 oligo antag = antagonists of human Pyk2 oligomerization; Q293 cells, Pyk2 FERM NanoBiT luminescence; stronger effect = lower value; z-score (the deposit names both 25 µM and 10 µM); 0.83% of 99,000 active; Q14289;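 active = Z-score of -3 or lower, scaled per plate to the spread of control and sample wells; inactive = z-score above -3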;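 also: negative z-score means lost luminescence so less FERM oligomerization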
Target sequence (Q14289 whole entry, looked up): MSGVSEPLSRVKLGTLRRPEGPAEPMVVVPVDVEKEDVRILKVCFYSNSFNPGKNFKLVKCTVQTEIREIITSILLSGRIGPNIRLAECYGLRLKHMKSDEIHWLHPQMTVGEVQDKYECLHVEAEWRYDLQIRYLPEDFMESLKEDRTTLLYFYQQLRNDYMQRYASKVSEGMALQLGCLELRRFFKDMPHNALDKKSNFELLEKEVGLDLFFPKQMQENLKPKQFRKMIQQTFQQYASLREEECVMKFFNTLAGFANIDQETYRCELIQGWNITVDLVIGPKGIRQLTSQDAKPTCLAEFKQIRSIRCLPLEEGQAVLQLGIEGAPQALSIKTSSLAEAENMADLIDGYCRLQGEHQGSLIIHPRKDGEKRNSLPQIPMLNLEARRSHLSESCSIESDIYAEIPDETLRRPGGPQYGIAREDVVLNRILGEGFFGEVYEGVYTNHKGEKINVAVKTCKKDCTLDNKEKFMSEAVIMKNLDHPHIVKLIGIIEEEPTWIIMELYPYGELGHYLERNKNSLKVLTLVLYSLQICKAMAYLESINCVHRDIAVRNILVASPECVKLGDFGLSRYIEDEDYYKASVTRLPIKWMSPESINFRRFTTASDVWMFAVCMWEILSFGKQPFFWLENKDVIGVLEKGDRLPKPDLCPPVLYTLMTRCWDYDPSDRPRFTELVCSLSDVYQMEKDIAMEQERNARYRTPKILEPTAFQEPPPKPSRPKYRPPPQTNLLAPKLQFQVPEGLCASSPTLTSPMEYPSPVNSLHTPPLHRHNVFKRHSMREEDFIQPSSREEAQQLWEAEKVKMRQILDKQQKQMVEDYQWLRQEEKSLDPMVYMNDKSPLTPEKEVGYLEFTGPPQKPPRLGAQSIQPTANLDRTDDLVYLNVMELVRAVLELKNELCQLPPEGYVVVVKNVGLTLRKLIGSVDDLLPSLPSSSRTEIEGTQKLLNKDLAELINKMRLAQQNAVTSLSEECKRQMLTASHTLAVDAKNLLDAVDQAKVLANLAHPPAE
PostGolgi ctrl = inhibits growth of the yeast control strain; efflux-deficient yeast background strain, growth absorbance A615, 16 h; inhibition, % at 10 µM; 5% of 98,000 active; AID 738
Cav3 T inh = inhibitors of human Cav3.2 T-type calcium channel; O95180; 4% of 100,000 active; Cav3.2-expressing cells, Fluo-4 calcium fluorescence FDSS; stronger effect = lower value; B-score at 10 µM; AID 449739;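 active = single-dose well whose peak fluorescence ratio is a statistical outlier from its plate by either plate-standardised score or position-corrected B-score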
Starred values were filed as active, the others as inactive. An excerpt weighted towards active compounds, which were near 8% of everything screened. Rule as the data show it, unless noted: active = inhibition above about 30%; inactive = the rest.

Screening CC1CCCN(c2nc3c(c(=O)[nH]c(=O)n3C)n2Cc2ccccc2Cl)C1 (stereo not given) returned PostGolgi yeast 2, PostGolgi ctrl 34* and Cav3 T inh -6.1*.
For COc1ccc(-c2nnc(NC(=O)c3ccc(S(=O)(=O)N4CCCc5ccccc54)cc3)o2)cc1 the results were PostGolgi yeast 2, Pyk2 oligo antag -3.7* and PostGolgi ctrl 20.
O=S(=O)(NCCSc1ccc(Cl)cc1)c1ccc2c(c1)OCCO2 was read as PostGolgi yeast -3, Pyk2 oligo antag -1.4, PostGolgi ctrl 31* and Cav3 T inh -8.7*.
Cc1ccccc1CSCCNS(C)(=O)=O was read as PostGolgi yeast -5, Pyk2 oligo antag 0.54, PostGolgi ctrl -1 and Cav3 T inh 0.56.
Cc1cc2c(cc(C(=O)OCC(=O)NCc3cccs3)n2C(C)C)o1 was read as PostGolgi yeast 10, Pyk2 oligo antag -0.52, PostGolgi ctrl 57* and Cav3 T inh -3.5.
`CCOC(=O)c1c(C)[nH]c2c1cc(O)c1ccccc12` gave PostGolgi yeast 3, Pyk2 oligo antag -1.8, PostGolgi ctrl 7 and Cav3 T inh -0.17.
Cc1ccc(CNC(=O)C(=O)NCC2OCCN2S(=O)(=O)c2cccs2)cc1 (stereo not given) was read as Cav3 T inh -4.7*.
For CCN(CCCn1c(SCC#N)nc2ccccc2c1=O)c1ccccc1 the results were PostGolgi yeast -16, Pyk2 oligo antag -2.4, PostGolgi ctrl 30 and Cav3 T inh -5.4*.
For CCOC(=O)c1ccc(NC(=O)c2cn(-c3ccccc3)nc2-c2ccncc2)cc1 the results were PostGolgi yeast 90*, Pyk2 oligo antag -2, PostGolgi ctrl 30* and Cav3 T inh 0.0083.
Screening CCOP(=O)(c1ccccc1)c1nc(-c2ccc(F)cc2)oc1N1CCCCC1 (stereo not given) returned PostGolgi yeast -2, Pyk2 oligo antag -0.83 and PostGolgi ctrl 32*.
For CCC1CCCCN1C(=O)CSc1nc2ccsc2c(=O)n1Cc1ccccc1 (stereo not given) the results were PostGolgi yeast 3, Pyk2 oligo antag -2.1, PostGolgi ctrl 20 and Cav3 T inh -4.9*.
Screening CCOC(=O)c1c(-c2cccs2)csc1NC(C)=O returned Pyk2 oligo antag 0.41 and Cav3 T inh -2.3.
`Cn1c(=O)[nH]c(=O)c2c1nc(N1CCCCCC1)n2Cc1cccc2ccccc12` gave PostGolgi yeast -2, Pyk2 oligo antag -1.8, PostGolgi ctrl -3 and Cav3 T inh 0.42.
`Cc1ccc(CSc2nc3c(cc2C#N)CCC3)cc1` gave PostGolgi yeast -7, Pyk2 oligo antag 0.51, PostGolgi ctrl 5 and Cav3 T inh -0.063.
Cc1ccc(-c2cc(C(=O)N/N=C/c3c(C)nn(-c4ccccc4)c3C)[nH]n2)cc1 was read as PostGolgi yeast -10, Pyk2 oligo antag -3* and PostGolgi ctrl 0.
C=C(C)COc1ccc(-c2[nH]ncc2Oc2cccc(OC)c2)c(O)c1 was read as PostGolgi yeast 16, Pyk2 oligo antag -3.6*, PostGolgi ctrl 30* and Cav3 T inh -0.44.
`Cc1ccc(CC(NC(=O)c2ccccc2)C(=O)NCC(=O)O)cc1` (stereo not given) gave PostGolgi yeast 1, Pyk2 oligo antag -0.6, PostGolgi ctrl 3 and Cav3 T inh -0.094.
`CSc1nc(C2CC2)cc(-c2cccs2)c1C#N` gave PostGolgi yeast 13, Pyk2 oligo antag -1.1, PostGolgi ctrl 9 and Cav3 T inh 0.24.
Cc1ccc(Cn2ccc(NC(=O)c3cc(-c4ccc5c(c4)OCO5)on3)n2)cc1 was read as PostGolgi yeast 1, Pyk2 oligo antag 0.62, PostGolgi ctrl 35* and Cav3 T inh 0.015.
For O=S(=O)(c1ccc2c(c1)C(=NO)c1cc(S(=O)(=O)N3CCCCC3)ccc1-2)N1CCCCC1 the results were PostGolgi yeast -3, Pyk2 oligo antag -2.6, PostGolgi ctrl 17 and Cav3 T inh -6.4*.
`Cc1cc(C)nc(NC(=O)CSc2ccccn2)n1` gave PostGolgi yeast -1, Pyk2 oligo antag 0.06, PostGolgi ctrl -13 and Cav3 T inh 0.23.
Cn1c(=O)c2cc(S(=O)(=O)NC(C(=O)N3CCCCCC3)c3ccccc3)ccc2n(C)c1=O (stereo not given) was read as PostGolgi yeast -1 and PostGolgi ctrl 4.
`Oc1ccccc1-c1nnc(COc2ccc(Cl)cc2Cl)o1` gave PostGolgi yeast 3, PostGolgi ctrl 4 and Cav3 T inh -5.9*.
Screening CN(c1ccccc1)C(c1ccc(F)cc1)c1nnnn1C1CCCC1 (stereo not given) returned PostGolgi yeast -2, Pyk2 oligo antag -1.6, PostGolgi ctrl 9 and Cav3 T inh -7.5*.
Screening O=C(Cn1cnc2c(nnn2Cc2ccc(Cl)cc2)c1=O)NCc1ccco1 returned PostGolgi yeast -2, Pyk2 oligo antag 0.7, PostGolgi ctrl -6 and Cav3 T inh 0.01.
CC(C)n1c(SCC(=O)Nc2nc3ccccc3s2)nc2c1c(=O)n(C)c(=O)n2C was read as Pyk2 oligo antag -3.7* and Cav3 T inh -0.074.
CC(=O)Nc1ccc(S(=O)(=O)N2CCN(C(=O)c3cccnc3)CC2)cc1 was read as PostGolgi yeast -1, Pyk2 oligo antag -0.4, PostGolgi ctrl -3 and Cav3 T inh 1.1.
Cc1nn2c(-c3ccc(Cl)cc3Cl)nnc2s1 was read as PostGolgi yeast -21, Pyk2 oligo antag -0.18, PostGolgi ctrl 34* and Cav3 T inh -0.6.
For Cc1cc(C)c(S(C)(=O)=O)c(Oc2cccc(Cl)c2)n1 the results were PostGolgi yeast 32*, Pyk2 oligo antag 1.7 and PostGolgi ctrl 3.
O=C1CC(SCc2nc3ccccc3[nH]2)C(=O)N1c1ccc(F)c(Cl)c1 (stereo not given) was read as PostGolgi yeast -2, Pyk2 oligo antag 0.88, PostGolgi ctrl 3 and Cav3 T inh -1.8.
CCc1cc(-c2n[nH]c(C)c2Oc2ccc(C(C)C)cc2)c(O)cc1O was read as PostGolgi yeast -6, Pyk2 oligo antag -1.7, PostGolgi ctrl 87* and Cav3 T inh -0.037.
For COc1ccc(-c2nc(CS(=O)(=O)CC(=O)Nc3ccc(Cl)cc3)c(C)o2)cc1 the results were PostGolgi yeast -9, PostGolgi ctrl -9 and Cav3 T inh -5.3*.
COC(=O)c1[nH]c2ccccc2c1NC(=O)CNC1CCCCC1 was read as PostGolgi yeast 7, Pyk2 oligo antag -1, PostGolgi ctrl 1 and Cav3 T inh 0.65.
For O=C(Nc1cccc2cccnc12)c1ccc2c(c1)OCCO2 the results were PostGolgi yeast 4, Pyk2 oligo antag -2.2, PostGolgi ctrl 20 and Cav3 T inh -4.5*.
CCOC(=O)c1ccc(NC(=O)CC2COc3ccccc3O2)cc1 (stereo not given) was read as PostGolgi yeast 4, Pyk2 oligo antag 0.87 and PostGolgi ctrl 32*.
For O=S(=O)(c1ccc(-c2csc(-c3cccnc3)n2)cc1)N1CCCC1 the results were PostGolgi yeast 13, Pyk2 oligo antag -2.2, PostGolgi ctrl 19 and Cav3 T inh -0.13.
`O=C(NCCNS(=O)(=O)c1ccccc1Cl)c1cc(OCC(F)(F)F)ccc1OCC(F)(F)F` gave PostGolgi yeast 5, Pyk2 oligo antag -0.08, PostGolgi ctrl 6 and Cav3 T inh -0.26.
`O=C(Nc1ccn(Cc2ccccc2F)n1)c1ccc(COc2ccccc2Cl)cc1` gave PostGolgi yeast -11, Pyk2 oligo antag -0.04 and PostGolgi ctrl 14.

From PubChem
